# Activity calls are given as the source filed them. How the source made its calls: active means hit-call score of the fitted dose curve at least 0.9, where 1 is the maximum; inactive means score below 0.9.
# Legend:
# [1] = APR_HepG2_CellLoss_72hr: Apredica 72-hour HepG2 Assay for Cell Loss (AID 2282915); settings: high-content imaging
# Summary of the method: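 Cell number comes from Hoechst 33342-labelled nuclei, imaged at 20x after 3.7% formaldehyde fixation. Dosing was 0.39–200 uM, ten concentrations in duplicate, 0.5% DMSO final, for 72 h. Bidirectional fit relative to DMSO baseline.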
# [2] = APR_HepG2_P-H2AX_72hr: Apredica 72-hour HepG2 Assay for H2AX Phosphorylation (AID 2282916); settings: imaging, actives raise or lower the signal;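 further: phospho-histone H2A.x immunostain intensity per cell marking DNA damage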
# Summary of the method: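 HepG2 cells treated 72 h at 0.39–200 uM, 0.5% DMSO final, duplicates. Formaldehyde-fixed, Triton-permeabilised, immunostained for phospho-H2A.x with Hoechst; fluorescence imaged at 20x, bidirectional fit versus DMSO.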
# [3] = APR_HepG2_MitoMembPot_72hr: Apredica 72-hour HepG2 Assay for Mitochondrial Membrane Potential (AID 2282917); settings: imaging, actives raise or lower the signal
# Summary of the method: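 Membrane potential read by MitoTracker Red CMXRos (250 nM, 30 min, pre-fixation) fluorescence imaging of HepG2 after 72 hr exposure. Ten concentrations, 0.39–200 uM, duplicate wells, 0.5% DMSO; fitted in both directions against DMSO baseline.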
# [4] = APR_HepG2_MitoticArrest_72hr: Apredica 72-hour HepG2 Assay for Mitotic Arrest (AID 2282918); settings: high-content imaging, actives raise or lower the signal
# Summary of the method: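 Using high-content imaging of fixed HepG2 cells, phospho-histone H3 signal was measured following a 72 hr incubation with ten-point compound dilutions up to 200 uM. DMSO served as the negative control and baseline for bidirectional curve fitting.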
# [5] = APR_HepG2_MicrotubuleCSK_72hr: Apredica 72-hour HepG2 Assay for Microtubule CSK Stabilty (AID 2282919); settings: HepG2 microtubule cytoskeleton, high-content imaging, actives raise or lower the signal
# Summary of the method: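 Read-out is tubulin fluorescence intensity from high-content imaging of HepG2 cells, with nuclei identified by Hoechst 33342. Treatment lasts 72 h at 0.39–200 uM, and curves are fitted bidirectionally against the DMSO negative control.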
# [6] = APR_HepG2_StressKinase_72hr: Apredica 72-hour HepG2 Assay for Stress Kinase (AID 2282921); settings: HepG2 stress kinase (phospho-c-Jun) imaging, actives raise or lower the signal
# Summary of the method: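 HepG2 cells treated 72 hr with 0.39–200 uM compound, 0.5% v/v DMSO, duplicate wells. After formaldehyde fixation and Triton permeabilization, stained with anti-phospho-c-Jun (1:500) and Cy3 secondary, imaged at 20x. Fitted in both directions against DMSO.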
# [7] = APR_HepG2_StressKinase_24hr: Apredica 24-hour HepG2 Assay for Stress Kinase (AID 2282922); settings: HepG2 stress kinase (phospho-c-Jun) imaging, actives raise or lower the signal
# Summary of the method: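 HepG2, 24 hr dosing, 0.39–200 uM in duplicate, 0.5% DMSO; formaldehyde fix (3.7%), 0.5% Triton X-100; anti-phospho-c-Jun + Cy3 secondary, Hoechst counterstain; ArrayScan imaging; bidirectional curve fit vs DMSO baseline.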
# [8] = APR_HepG2_p53Act_72hr: Apredica 72-hour HepG2 Assay for p53 Activation (AID 2282923); settings: high-content imaging, actives raise or lower the signal;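 further: average cellular p53 protein immunofluorescence intensity in HepG2 cells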
# Summary of the method: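 HepG2 cells exposed 72 h to 0.39–200 uM in 0.5% DMSO, duplicates. Fixed, permeabilized cells immunostained for p53 (Cy5) with Hoechst; imaged at 20x, fluorescence analyzed bidirectionally against DMSO.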
# [9] = APR_HepG2_MitoMass_72hr: Apredica 72-hour HepG2 Assay for Mitochondrial Mass (AID 2282924); settings: high-content imaging, actives raise or lower the signal;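 further: MitoTracker Red CMXRos stain intensity per cell imaged as mitochondrial mass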
# Summary of the method: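 HepG2, 72 hr cmpd, 10 conc 0.39–200 uM in dup, DMSO 0.5% v/v. MitoTracker Red CMXRos 250 nM 30 min pre-fix; formaldehyde 3.7% fix 30 min RT. HCS imaging, gain/loss fit vs DMSO.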
# [10] = APR_HepG2_NuclearSize_72hr: Apredica 72-hour HepG2 Assay for Nuclear Size (AID 2282925); settings: high-content imaging, actives raise or lower the signal
# Summary of the method: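 HepG2; cpd 0.39–200 uM, 10 conc, duplicate; 72 h; DMSO 0.5% v/v; fix 3.7% formaldehyde 30 min RT; Triton permeabilization; Hoechst 2 ug/mL; HCS imaging 20x; nuclear diameter; gain/loss fit vs DMSO.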
# [11] = ATG_CMV_CIS: Attagene CIS-FACTORIAL HepG2 Assay for human CMV (Internal Marker) (AID 2282928); settings: HepG2 CMV promoter reporter, transcription factor profiling; actives raise or lower the signal;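 further: endpoint acts as a background internal control marker rather than a target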
# Summary of the method: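 HepG2 cells transiently transfected with multiple cis-regulated reporter units; 24 h compound exposure. Reporter mRNA quantified by RT-PCR, 6-FAM primer-extension labeling, HpaI digestion and capillary electrophoresis; bidirectional fitting against DMSO baseline.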
# [12] = ATG_DR4_LXR_CIS: Attagene CIS-FACTORIAL HepG2 Assay for human Liver X Receptor (LXR), DR4 submotif (AID 2282929); settings: HepG2 Attagene DR4 cis-reporter, mRNA transcription; actives raise or lower the signal
# Summary of the method: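 After transient transfection with multiplexed cis-promoter reporter units, HepG2 cells received test chemicals for 24 h. Reporter mRNA induction, detected by fluorescence after RT-PCR and capillary electrophoresis, was scored relative to DMSO.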
# [13] = molecular target: Aryl hydrocarbon receptor (Homo sapiens) (UniProt P35869); test: ATG_Ahr_CIS: Attagene CIS-FACTORIAL HepG2 Assay for human Aryl Hydrocarbon Receptor (Ahr) (AID 2282930); settings: HepG2 AhR cis-factorial reporter transcription; actives raise or lower the signal
# Aryl hydrocarbon receptor (Homo sapiens), sequence (P35869 whole entry, looked up): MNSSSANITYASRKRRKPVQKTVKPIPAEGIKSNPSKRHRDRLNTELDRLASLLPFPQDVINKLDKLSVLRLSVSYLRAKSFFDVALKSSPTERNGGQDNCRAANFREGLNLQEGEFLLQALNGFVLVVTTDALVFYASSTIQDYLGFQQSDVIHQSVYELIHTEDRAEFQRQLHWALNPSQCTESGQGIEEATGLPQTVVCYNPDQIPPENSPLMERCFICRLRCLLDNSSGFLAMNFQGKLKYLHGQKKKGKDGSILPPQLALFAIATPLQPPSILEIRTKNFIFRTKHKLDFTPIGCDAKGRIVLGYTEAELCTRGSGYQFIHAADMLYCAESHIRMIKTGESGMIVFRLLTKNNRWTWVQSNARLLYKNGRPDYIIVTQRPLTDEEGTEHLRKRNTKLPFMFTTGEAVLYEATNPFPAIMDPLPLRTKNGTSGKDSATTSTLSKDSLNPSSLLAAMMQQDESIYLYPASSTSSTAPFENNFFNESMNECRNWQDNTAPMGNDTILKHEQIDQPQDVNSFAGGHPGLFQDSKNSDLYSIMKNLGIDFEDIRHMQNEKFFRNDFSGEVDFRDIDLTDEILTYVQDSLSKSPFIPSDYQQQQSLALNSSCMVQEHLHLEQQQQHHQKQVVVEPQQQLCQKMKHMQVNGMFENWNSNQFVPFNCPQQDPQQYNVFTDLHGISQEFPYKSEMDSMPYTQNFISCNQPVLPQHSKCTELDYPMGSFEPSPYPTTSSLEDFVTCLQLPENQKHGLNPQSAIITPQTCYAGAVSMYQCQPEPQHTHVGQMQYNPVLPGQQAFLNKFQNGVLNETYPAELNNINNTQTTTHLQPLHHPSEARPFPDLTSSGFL
# Summary of the method: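 HepG2, transient MRTU (cis) transfection, 24 h exposure. RNA → cDNA → PCR → 6-FAM primer extension → HpaI 2 h 37 C → CE. Fit: bidirectional, DMSO baseline.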
# [14] = ATG_AP_1_CIS: Attagene CIS-FACTORIAL HepG2 Assay for human Activator Protein 1 (AP-1) (AID 2282931); settings: HepG2 Attagene cis-factorial AP-1 reporter mRNA; actives raise or lower the signal
# Summary of the method: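 After 24 h incubation with test chemical, RNA from transfected HepG2 cells was reverse-transcribed, amplified, fluorescently labelled and digested before capillary electrophoresis. Reporters were driven by cis-regulatory promoters; activity fitted bidirectionally versus DMSO.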
# [15] = ATG_AP_2_CIS: Attagene CIS-FACTORIAL HepG2 Assay for human Activator Protein 2 (AP-2) (AID 2282932); settings: HepG2 AP-2 cis-reporter, Attagene transcription factor profiling; actives raise or lower the signal
# Summary of the method: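 HepG2, transient MRTU transfection, cis-regulated reporters; 24 h compound exposure; RNA isolated, RT-PCR, 6-FAM labelling, HpaI digest, CE fluorescence. DMSO = negative control/baseline, bidirectional fit.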
# [16] = ATG_BRE_CIS: Attagene CIS-FACTORIAL HepG2 Assay for human Bone Morphogenetic Protein (BMP) Response Element (BRE) (AID 2282933); settings: HepG2 BMP response element reporter, Attagene transcription factor profiling; actives raise or lower the signal
# Summary of the method: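 Fluorescence-labelled reporter cDNA fragments, separated by capillary electrophoresis, gave the signal for this component of a 52-readout multiplex. HepG2 cells were transfected, exposed to chemicals for 24 h, and compared with DMSO using bidirectional fitting.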
# [17] = ATG_CRE_CIS: Attagene CIS-FACTORIAL HepG2 Assay for human cAMP Responsive Element (CRE) binding protein 3 (AID 2282926); settings: HepG2 CRE cis-reporter, Attagene multiplexed mRNA; actives raise or lower the signal
# Summary of the method: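 Transfected HepG2 were treated for 24 hours, then RNA was extracted and reporter cDNA amplified with sequence-specific primers. Labelled fragments were separated by capillary electrophoresis, and the CRE signal was fitted bidirectionally with DMSO as baseline.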
# [18] = molecular target: Retinoic acid receptor alpha (Homo sapiens) (UniProt P10276); test: ATG_DR5_RAR_CIS: Attagene CIS-FACTORIAL HepG2 Assay for human Retinoic Acid Receptor Alpha (RARE), DR5 submotif (AID 2282934); settings: HepG2 Attagene cis-factorial RARE DR5 reporter, mRNA; actives raise or lower the signal;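 on AC50: reporter responds to endogenous RAR alpha beta and gamma in HepG2 not RARA alone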
# Retinoic acid receptor alpha (Homo sapiens), sequence (P10276 whole entry, looked up): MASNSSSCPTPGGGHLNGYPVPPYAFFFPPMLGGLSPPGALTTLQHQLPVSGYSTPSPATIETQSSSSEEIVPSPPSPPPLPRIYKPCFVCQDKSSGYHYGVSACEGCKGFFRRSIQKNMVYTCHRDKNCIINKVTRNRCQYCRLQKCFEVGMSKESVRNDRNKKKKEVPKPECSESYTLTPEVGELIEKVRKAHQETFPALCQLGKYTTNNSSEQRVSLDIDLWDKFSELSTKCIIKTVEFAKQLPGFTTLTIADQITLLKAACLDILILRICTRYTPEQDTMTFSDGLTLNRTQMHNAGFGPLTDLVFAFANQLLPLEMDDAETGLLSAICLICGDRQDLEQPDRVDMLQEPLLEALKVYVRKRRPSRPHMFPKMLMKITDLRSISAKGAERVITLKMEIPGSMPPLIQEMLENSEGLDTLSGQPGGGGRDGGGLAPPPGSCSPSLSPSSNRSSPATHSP
# Summary of the method: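 HepG2, transient cis-reporter transfection, 24 h exposure. mRNA readout: RT-PCR, FAM label, HpaI cut, capillary electrophoresis. DMSO baseline, gain/loss fitting.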
# [19] = APR_HepG2_P-H2AX_24hr: Apredica 24-hour HepG2 Assay for H2AX Phosphorylation (AID 2282920); settings: high-content imaging, actives raise or lower the signal
# Summary of the method: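 Human HepG2 liver cells, treated 24 hr with test chemicals (0.39–200 uM, final DMSO 0.5% v/v), are fixed and co-stained for phospho-H2A.x and c-Jun with Hoechst. Imaged intensity is fitted in both directions against DMSO controls.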
# [20] = molecular target: CCAAT/enhancer-binding protein beta (Homo sapiens) (UniProt P17676); test: ATG_C_EBP_CIS: Attagene CIS-FACTORIAL HepG2 Assay for human CCAAT/Enhancer Binding Protein (C/EBP) beta (AID 2282927); settings: HepG2 Attagene cis-factorial transcription factor reporter; actives raise or lower the signal
# CCAAT/enhancer-binding protein beta (Homo sapiens), sequence (P17676 whole entry, looked up): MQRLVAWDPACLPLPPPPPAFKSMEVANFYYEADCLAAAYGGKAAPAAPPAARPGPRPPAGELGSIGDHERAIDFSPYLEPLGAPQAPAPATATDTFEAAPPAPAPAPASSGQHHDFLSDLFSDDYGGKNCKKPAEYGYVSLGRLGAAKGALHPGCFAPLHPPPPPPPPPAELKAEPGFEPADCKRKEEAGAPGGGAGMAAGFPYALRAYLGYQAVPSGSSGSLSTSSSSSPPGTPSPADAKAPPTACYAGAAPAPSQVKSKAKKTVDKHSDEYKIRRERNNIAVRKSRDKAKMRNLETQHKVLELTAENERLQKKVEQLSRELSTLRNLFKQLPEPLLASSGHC
# Summary of the method: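 Changes in reporter mRNA, rather than exogenous chimeric receptor activity, reflect native C/EBP signalling in transfected HepG2 cells dosed for 24 h; transcripts are detected by RT-PCR and capillary electrophoresis.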
compound,measurement,setting,value
O=c1[nH]cc(F)c(=O)[nH]1,AC50,[1],2.45 µM (active)
same,outcome,[2],inactive
same,outcome,[3],inactive
same,outcome,[4],inactive
same,outcome,[5],inactive
same,outcome,[6],inactive
same,outcome,[7],inactive
same,outcome,[8],inactive
same,outcome,[9],inactive
same,outcome,[10],inactive
same,AC50,[11],8.27 µM (active)
same,outcome,[12],inactive
same,outcome,[13],inactive
same,AC50,[14],12.9 µM (active)
same,outcome,[15],inactive
same,outcome,[16],inactive
CC1(C)NC(=O)NC1=O,outcome,[1],inactive
same,outcome,[2],inactive
same,outcome,[3],inactive
same,outcome,[4],inactive
same,outcome,[5],inactive
same,outcome,[6],inactive
same,outcome,[7],inactive
same,outcome,[8],inactive
same,outcome,[9],inactive
same,outcome,[17],inactive
same,outcome,[11],inactive
same,outcome,[12],inactive
same,outcome,[13],inactive
same,outcome,[14],inactive
same,outcome,[15],inactive
same,outcome,[16],inactive
same,outcome,[18],inactive
CCCCCCCCCCO,outcome,[1],inactive
same,outcome,[2],inactive
same,outcome,[3],inactive
same,outcome,[4],inactive
same,outcome,[5],inactive
same,outcome,[19],inactive
same,outcome,[6],inactive
same,outcome,[8],inactive
same,outcome,[9],inactive
same,outcome,[11],inactive
same,outcome,[12],inactive
same,outcome,[13],inactive
same,outcome,[14],inactive
same,outcome,[15],inactive
same,outcome,[16],inactive
same,outcome,[18],inactive
CC1=C(/C=C/C(C)=C/C=C/C(C)=C/CO)C(C)(C)CCC1,AC50,[1],96.6 µM (active)
same,AC50,[2],19.4 µM (active)
same,outcome,[3],inactive
same,AC50,[4],92.8 µM (active)
same,outcome,[5],inactive
same,AC50,[19],76.5 µM (active)
same,outcome,[6],inactive
same,outcome,[8],inactive
same,AC50,[9],112 µM (active)
same,outcome,[20],inactive
same,AC50,[11],193 µM (active)
same,AC50,[12],65.6 µM (active)
same,AC50,[13],104 µM (active)
same,AC50,[14],168 µM (active)
same,AC50,[15],164 µM (active)
same,AC50,[18],0.104 µM (active)
